Results as given in PubChem BioAssay AID2551 (National Center for Advancing Translational Sciences (NCATS), 2010).
Several values for one entry are separate records, joined by “and”; a condition that tells them apart may be missing. Equal entries are not always repeated. Hit rate of the full screen: of about 310,000 compounds, about 17,000 (5.5%) were called active. Inconclusive results (about 11%) are left out. Calls come from the whole dose curve; as a rule, active = well fitted inhibition curve with a large enough effect; inconclusive = small, poorly fitted or top-dose-only effect, or effect the other way; inactive = no such curve, though single readings can be large or run the other way. The list comes from a sample in which actives are over-represented; it also holds similar structures and randomly drawn compounds. The source holds several records for some structures; these can differ, active in one and inactive in another. Where a SMILES comes first, the peptide text is derived from it. [ ]: non-standard residue; d: D form. The star is where a group is joined. ξ: configuration not given here. Cbz = O=C(OCc1ccccc1)*; ξL = CC(C)CC(N)C(=O)O; ξP = O=C(O)C1CCCN1

Target: Nuclear receptor ROR-gamma (Mus musculus) (UniProt P51450)
Assay: qHTS for inhibitors of ROR gamma transcriptional activity; note: nearly all actives have a fitted effect of over 60% in size
Details: Drosophila S2 Gal4-RORgamma UAS-luciferase reporter, 20 h; series mostly up to 53.6 µM; activity change, negative = inhibition: at the top concentration
Summary of the method: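 Luminescence from a UAS-regulated Photinus luciferase reporter in stably transfected Drosophila Schneider cells is measured; decreased signal marks ROR gamma inhibition. Fusion expression is induced by 700 uM copper sulfate for 20 hr.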
% is set by controls: 0 for no effect and ±100 for the full control effect; potency is the fitted concentration of half-maximal effect.

Chain of Nuclear receptor ROR-gamma (Mus musculus) (P51450 whole entry, looked up): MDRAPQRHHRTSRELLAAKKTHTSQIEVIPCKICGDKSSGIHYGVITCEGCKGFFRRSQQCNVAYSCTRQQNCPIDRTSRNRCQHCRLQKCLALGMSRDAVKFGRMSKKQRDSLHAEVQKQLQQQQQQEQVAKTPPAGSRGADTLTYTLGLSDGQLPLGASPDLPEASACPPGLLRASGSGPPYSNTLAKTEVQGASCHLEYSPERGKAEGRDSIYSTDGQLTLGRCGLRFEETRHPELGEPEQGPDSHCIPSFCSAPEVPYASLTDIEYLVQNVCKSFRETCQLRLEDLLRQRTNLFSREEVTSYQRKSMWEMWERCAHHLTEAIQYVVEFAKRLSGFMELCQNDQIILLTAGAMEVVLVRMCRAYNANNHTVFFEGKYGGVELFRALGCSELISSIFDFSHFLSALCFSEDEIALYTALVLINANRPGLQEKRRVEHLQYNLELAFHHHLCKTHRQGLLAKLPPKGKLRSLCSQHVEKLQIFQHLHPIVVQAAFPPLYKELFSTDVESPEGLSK

Row | SMILES | Potency | activity change, negative = inhibition
1 | CCn1c(SCC(=O)NC2CC2)nnc1-c1ccccn1 | – | -1.01% (inactive)
2 | Cc1ccc(Cn2c(=N)c(S(=O)(=O)c3ccc(C)cc3)cc3c(=O)n4ccccc4nc32)cc1 | – | -23.8% (inactive)
3 | CCCn1c(C(O)c2ccc(OCC)cc2)nc2ccccc21 (centres undefined) | – | -25.6% (inactive)
4 | O=C(CSc1cccc2cccnc12)N/N=C/c1cccnc1 | 7.08 µM (active) | –
5 | O=S(=O)(NCc1ccccn1)c1ccc(F)cc1 | – | -20.3% (inactive)
6 | O=C(O)c1ccc(/C=N/Nc2nc(N3CCCCC3)nc(N3CCCCC3)n2)cc1 | – | -42.2% (inactive)
7 | Cc1nn(CC(=O)NCCc2ccccc2)c(=O)c2cc3occc3n12 | – | 19.9% (inactive)
8 | CC1(C)Cc2c(sc3nc4n(c(=N)c23)CCCCC4)CO1 | – | 25.8% (inactive)
9 | Cc1nc2ccccc2nc1N/N=C/c1ccc(O)cc1O | 11.2 µM (active) | –
10 | C/C(=N\Nc1nc(N2CCOCC2)nc(N2CCOCC2)n1)c1ccc([N+](=O)[O-])cc1 | – | -4.91% (inactive)
11 | COc1ccccc1OCCn1c(SCC(N)=O)nc2ccccc21 | – | 17.5% (inactive)
12 | CC(=C/c1ccccc1)/C=N/NC(=O)c1cc(C)oc1C | 7.08 µM (active) | –
13 | CC1(C)CC(=O)C=C(Nc2ccccc2)C1 | – | 14.2% (inactive)
14 | CCOC(=O)[C@H]1[C@H]2COc3cc(OC)ccc3[C@@H]2N2C(=O)N(c3ccc(Br)cc3)C(=O)[C@@]12C | – | 25.7% (inactive)
15 | COc1ccc(-n2cc(CN(C)Cc3n[nH]c(=O)[nH]3)c(-c3cccc(F)c3)n2)cc1 | – | 23% (inactive)
16 | CC(=O)NCCn1c(SCC(=O)Nc2ccc(C)cc2)nc2ccccc2c1=O | – | 8.63% (inactive)
17 | N#Cc1c(N2CCCCC2)nc(N)c2c(N)nc(SCC(=O)O)cc12 | 3.98 µM (active) | –
18 | COc1ccc(-c2nc3c(s2)CCc2onc(-c4ccc(OC)cc4)c2-3)cc1 | – | 10.8% (inactive)
19 | CC(C)CC(=O)NC(=S)NNC(=O)c1cccc([N+](=O)[O-])c1 | 12.6 µM (active) | –
20 | CC(C)CC(NC(=O)C1CCCN1C(=O)[C@@H](C)NC(=O)OCc1ccccc1)C(=O)NCC(N)=O (some centres undefined) (Cbz-[dA][ξP][ξL]G-NH2) | – | -8.88% (inactive)
21 | Oc1c(C(c2ccccn2)N2CCOCC2)ccc2cccnc12 (centres undefined) | 1.26 µM (active) | –
22 | CC(C)NC(=O)N1CCN(c2ccncc2S(=O)(=O)N2CCCCC2)CC1 | – | 8.85% (inactive)
23 | COc1ccc(C2(O)C(=O)Nc3ccccc32)cc1 (centres undefined) | – | 7.24% (inactive)
24 | CCOc1ccc(CNC(=O)C2CCCN(c3nnc(C)c4c(C)n(-c5ccccc5)nc34)C2)cc1 (centres undefined) | – | -25.4% (inactive)
25 | O=C1c2ccccc2S(=O)(=O)N1Cc1c(F)cccc1Cl | – | 14.6% (inactive)

Row | SMILES | Potency | activity change, negative = inhibition
26 | CN1CCN(CCCCOc2cccc3ccccc23)CC1 | – | 4.45% (inactive)
27 | Cc1ccc(-c2csc(NNC(=O)c3ccccc3)n2)cc1 | 5.01 µM (active) | –
28 | Cc1ccc(NC2CCCN(C(=O)CCc3cn[nH]c3)C2)cc1C (centres undefined) | – | 14.3% (inactive)
29 | CC1=NN(C(=O)CCCc2ccccc2)C(O)(C(F)(F)F)C1 (centres undefined) | 4.47 µM (active) | –
30 | CSc1ncc(Cl)c(C(=O)Nc2cc(C)ccc2C)n1 | – | 1.49% (inactive)
31 | CCCCn1c(=S)[nH]c2ccccc2c1=O | 2.82 µM (active) | –
32 | Clc1ccc(CSc2nnc(/C=C/c3ccccc3)o2)c(Cl)c1 | – | 15.2% (inactive)
33 | O=C(N/N=C/c1ccc2c(c1)OCO2)c1ccc(Cn2cc([N+](=O)[O-])cn2)o1 | – | 28.1% (inactive)
34 | CCOc1cc(/C=C2\C(=N)N3N=C(C)SC3=NC2=O)ccc1OCCOc1ccccc1 | – | 26.8% [at 1.91 µM] (inactive)
35 | COc1c(O)cc2oc(-c3ccc(O)c(O)c3)cc(=O)c2c1O | inactive and 12.6 µM (active) | –
36 | O=C(c1cccc([N+](=O)[O-])c1)N1CCN(Cc2ccccc2)CC1 | – | 5.99% (inactive)
37 | COc1ccccc1OC(C)C(=O)Nc1ccc(S(=O)(=O)Nc2nccs2)cc1 (centres undefined) | – | 18.7% (inactive)
38 | Cc1ccc(Oc2nc(-c3ccccn3)nc3ccccc23)cc1 | 0.251 µM (active) | –
39 | O=C(Nc1ccccc1)OCc1cc(-c2ccc(Cl)cc2)on1 | – | 0.919% (inactive)
40 | O=C(N/N=C/c1ccco1)c1ccc(C(=O)N/N=C/c2ccco2)o1 | – | 18.2% (inactive)
41 | CNC(=O)c1ccc2nc(NC(C)=O)sc2c1 | – | 9.09% (inactive)
42 | O=C(NC1CCN(S(=O)(=O)c2ccc(F)cc2)CC1)c1ccccc1 | – | -28.7% (inactive)
43 | O=C(CN1CCN(c2ccc(F)cc2)CC1)Nc1ccccc1 | – | -3.12% (inactive)
44 | O=C(c1cc2ccccc2o1)N1CCN(c2cccc(C(F)(F)F)c2)CC1 | – | 33.7% (inactive)
45 | O=C(O)c1ccc(OCC2CCCO2)cc1 (centres undefined) | – | -11.8% (inactive)
46 | Cc1cc(C)cc(OCC(=O)NC(C)c2ccccc2)c1 (centres undefined) | – | 24.4% (inactive)
47 | CCOc1ccc(/C=N/NC(N)=S)cc1 | 5.01 µM (active) | –
48 | Cc1c(Br)c([N+](=O)[O-])nn1C(C)C(=O)Nc1nccs1 (centres undefined) | 20 µM (active) | –
49 | C=CCC1(C#N)C(=S)NC(C)=C(C(=O)OCC)C1c1ccccc1 (centres undefined) | 10 µM (active) | –
50 | OC(CNCCc1ccc(Cl)cc1Cl)COc1ccccc1 (centres undefined) | – | 4.24% (inactive)

Row | SMILES | Potency | activity change, negative = inhibition
51 | Cc1ccc(S(=O)(=O)N(C)C)cc1NC(=O)COC(=O)C1COc2ccccc2O1 (centres undefined) | – | 1.8% (inactive)
52 | CCc1nnc(NC(=O)CCC(=O)N2CCN(c3cc(C)ccc3C)CC2)s1 | – | 0% (inactive)
53 | CCOC(=O)COc1cc(O)c2c(=O)cc(-c3ccccc3)oc2c1 | – | -12% (inactive)
54 | Cc1oc(-c2ccccc2F)nc1CS(=O)CC(=O)NCCN1CCCCC1C (centres undefined) | – | -5.2% (inactive)
55 | CCCC1=Nc2cc(C(=O)NCCN3CCCC3)ccc2Sc2ccccc21 | – | -10.6% (inactive)
56 | O=C(NNC1=NCCC1)c1cccc(S(=O)(=O)N2CCCCC2)c1 | 12.6 µM (active) | –
57 | CCOc1cc(NC(=O)Nc2ccccc2)c(OCC)cc1NC(=O)CC | – | 40.9% (inactive)
58 | C=CCNc1nc(N)c([N+](=O)[O-])c(NC2CCCCC2)n1 | – | 17.4% (inactive)
59 | COc1ccc(N(Cc2ccc(N(C)C)cc2)C(=O)c2ccc(S(C)(=O)=O)cc2)cc1 | – | 1.79% (inactive)
60 | CC(C)(C)C1CCC(=NNC(=O)c2cc(-c3ccccc3)n[nH]2)CC1 (centres undefined) | 11.2 µM (active) | –
61 | Cc1c(CC(=O)N2CCN(C(=O)C3COc4ccccc4O3)CC2)c(=O)oc2c(O)c(O)ccc12 (centres undefined) | – | -17.5% (inactive)
62 | Cc1cc(NC(=O)Nc2ccc(Cl)cc2)n(-c2ccccc2)n1 | – | -13.5% (inactive)
63 | CC(=O)Oc1ccc2c(=O)oc(-c3ccc([N+](=O)[O-])cc3)nc2c1 | – | -18.3% (inactive)
64 | CCCCc1nc2cc(C(=O)NCCc3cnn(C)c3)ccc2o1 | – | 32.8% (inactive)
65 | Fc1ccc(COc2cccc(-c3n[nH]c(=S)o3)c2)cc1 | 11.2 µM (active) | –
66 | COc1cccc(NC(=S)NCCCN2CCOCC2)c1 | – | -6.97% (inactive)
67 | CC(=O)c1cccc(NC(=O)C2COc3ccccc3O2)c1 (centres undefined) | – | -30.8% [at 1.91 µM] (inactive)
68 | CN(C)C(=O)c1cc(Br)ccc1Cl | – | 5.62% (inactive)
69 | O=C(Nc1cn(-c2ccccc2)nc1-c1ccccc1)c1ccccc1 | – | 28.8% (inactive)
70 | COc1ccc(C2=NN(C(C)=O)C(c3ccccc3)C2)cc1 (centres undefined) | – | 7.98% (inactive)
71 | Cc1c(C(=O)N/N=C/c2ccccc2)[nH]c2c([N+](=O)[O-])cccc12 | – | -16.9% (inactive)
72 | C=CCSc1nnc(N2C(=O)C(O)=C(C(=O)c3ccco3)C2c2ccc(F)cc2)s1 (centres undefined) | – | 0.341% (inactive)
73 | O=C(Oc1ccc(-c2nc(-c3ccccn3)no2)cc1)c1ccccc1 | – | 1.49% (inactive)
74 | Cc1cc(NC(=O)CSc2nnnn2-c2ccc(F)cc2)no1 | – | -1.67% (inactive)
75 | COc1ccc(N2CCN(C3CCCCC3NS(=O)(=O)c3ccccc3)CC2)cc1 (centres undefined) | – | -0.458% (inactive)

Row | SMILES | Potency | activity change, negative = inhibition
76 | O=C(N/N=C/C=C/c1ccccc1)C1CC1(c1ccccc1)c1ccccc1 (centres undefined) | 8.91 µM (active) | –
77 | COc1cc2[nH]c(=O)n(CCC(=O)NC3CCN(Cc4ccccc4)CC3)c(=O)c2cc1OC | – | -7.87% (inactive)
78 | Cc1ccc(NC(=O)c2cc(-c3ccccc3O)n[nH]2)cc1C | – | -21.9% (inactive)
79 | CN1C(=O)[C@H]2[C@@H](C3CC3)N3C(=O)CN(Cc4ccccc4)C(=O)[C@@]3(C)[C@H]2C1=O | – | -0.788% (inactive)
80 | Cc1c(Cl)cccc1NC(=O)CSc1ccc(-c2cccnc2)nn1 | – | 0.66% (inactive)
81 | O=C(O)c1ccc(Cn2c(=S)[nH]c3cc(Cl)ccc3c2=O)cc1 | – | -1.95% (inactive)
82 | CC(CCc1ccccc1)NC(=O)c1cnc(Cl)c(Cl)c1 (centres undefined) | – | 10.2% (inactive)
83 | COc1ccc(Cl)cc1C(=O)NNC(=S)NC1CCCC1 | 11.2 µM (active) | –
84 | O=c1oc(/C=C/c2ccccc2)nc2ccccc12 | – | 0.954% (inactive)
85 | COc1ccc(N2CCN(C(=O)c3ccc(N4CCCCS4(=O)=O)cc3)CC2)cc1 | – | 29.1% (inactive)
86 | CCOc1cc(/C=N/Nc2cc(C)nc3ccc(C)cc23)ccc1O | – | -24.7% (inactive)
87 | Cc1ccc(N/C=C/C(=O)c2ccccc2)cc1C | 0.282 µM (active) | –
88 | Cc1occc1C(=O)NNC(=S)NCC(C)C | – | -19.8% (inactive)
89 | CCCCNC(=S)N/N=C1\CCCCc2ccccc21 | 2 µM (active) | –
90 | CC(C)(C)c1cc(C(=O)N/N=C/c2ccc([N+](=O)[O-])s2)n[nH]1 | – | -30.6% (inactive)
91 | O=C(CNC(=O)C1COc2ccccc2O1)N/N=C/c1cc(Br)c(O)c(Br)c1 (centres undefined) | – | 1.65% (inactive)
92 | CC1CCN(C(=S)c2cccc(O)c2)CC1 | – | -14.6% (inactive)
93 | COc1ccccc1-n1cn[nH]c1=S | – | -36.8% (inactive)
94 | Cc1cc(C)c(NC(=O)CN2CCCCCC2)c(C)c1 | – | -2.87% (inactive)
95 | Cc1cc(C(=O)CCl)c(C)n1CC1COc2ccccc2O1 (centres undefined) | 10 µM (active) | –
96 | COc1ccc(C(=O)Nc2nncs2)c(OC)c1 | – | -24.7% (inactive)
97 | CC(C)(c1ccccc1)c1ccc(OCCN2CCCC2)cc1 | – | -9.7% (inactive)
98 | Cc1ccc(-n2c(SCC(=O)N3c4ccccc4Sc4ccccc43)nnc2-c2ccncc2)cc1 | – | 7.55% (inactive)
99 | Cc1cccc(N(CC(=O)Nc2ccc(-c3nc4ccc(C)cc4s3)cc2)S(C)(=O)=O)c1 | – | 12.6% (inactive)
